D1 agonist = agonists of human D1 dopamine receptor. P21728. activation, % at 2 µM. 360,000 compounds, 1% hits. HEK293 T-REx D1 cells, calcium flux, agonist mode; in the data active = activation above about 30%; note: 0% is about no effect
Target sequence (P21728 whole entry, looked up): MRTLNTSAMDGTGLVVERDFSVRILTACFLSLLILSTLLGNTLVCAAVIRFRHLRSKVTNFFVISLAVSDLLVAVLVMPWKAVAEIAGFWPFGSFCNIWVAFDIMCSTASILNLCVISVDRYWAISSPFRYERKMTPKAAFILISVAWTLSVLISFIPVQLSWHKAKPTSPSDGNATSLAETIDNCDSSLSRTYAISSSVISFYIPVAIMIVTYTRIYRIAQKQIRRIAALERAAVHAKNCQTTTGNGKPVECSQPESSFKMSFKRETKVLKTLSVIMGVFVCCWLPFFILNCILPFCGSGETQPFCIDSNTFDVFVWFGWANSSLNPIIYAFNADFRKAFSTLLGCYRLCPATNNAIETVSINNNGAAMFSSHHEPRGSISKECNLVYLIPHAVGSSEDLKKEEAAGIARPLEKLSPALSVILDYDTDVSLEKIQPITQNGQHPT
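Tetracycline-induced HEK293 TREx D1 cells, force-coupled to calcium signalling, were dye-loaded with a no-wash calcium kit. Compound was pin-added after a 10 s baseline. Fluorescence was read kinetically at 1 cycle/s for 180 s, with calcium rises flagged as agonism.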
D1 PAM = human D1 dopamine receptor positive modulation. HEK293 TREx D1 cells, calcium flux, dopamine EC20 potentiation. potentiation, % at 10 µM. P21728. 360,000 compounds, 0.036% hits; in the data active = potentiation above about 30%; note: 0% is about no effect
DRD3 agonist = activates the human D3 dopamine receptor | P35462 | D3R DiscoveRx beta-arrestin cells, luminescence, 90 min | max activation, % | 410,000 compounds, 0.58% hits | AID 652048; in the data active = max activation above about 30%; note: 0% is about no effect
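Agonist-mode cell screen: cells plated at 1500/well and incubated overnight at 37 °C, then exposed to library compounds for 90 min at 37 °C. Detection reagent was added for 30–60 min at room temperature, and luminescence was read.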
D1 antagonist = human D1 dopamine receptor antagonism; P21728; 360,000 compounds, 3.2% hits; AID 504652; activity change, negative = inhibition, % at 10 µM; HEK293 TREx D1 cells, calcium flux, dopamine EC80; hits give low values; in the data active = activity change below about -30%; note: % is set by controls: 0 for no effect and ±100 for the full control effect
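Compound effects on dopamine-evoked calcium signalling were measured in tetracycline-induced HEK293 Trex D1 cells. Dopamine at EC80 followed a 180 s compound pre-read, and fluorescence was tracked kinetically for 180 s more.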
D3 antag = D3 dopamine receptor (human) antagonism; max response, negative = inhibition, %; 360,000 compounds, 2.5% hits; D3R cells, DiscoveRx beta-arrestin luminescence, antagonist mode; hits give low values; in the data active = max response below about -50%; inconclusive = no clear call, values can overlap the other calls; note: % is set by controls: 0 for no effect and ±100 for the full control effect
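Cells expressing the human receptor were seeded at 1500 cells/well, incubated overnight at 37 degrees C in 5% CO2, then exposed to library compounds with dopamine controls for 90 minutes at 37 degrees C before luminescent detection.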
* hit, by the source's call; u = inconclusive; x = no result given. Most compounds without a hit are left out; they make up all but 6% or so of the library.

SMILES | D1 agonist | D1 PAM | DRD3 agonist | D1 antagonist | D3 antag
COc1ccc([N+](=O)[O-])cc1NC(=O)Nc1ccc(OC)c(OC)c1 | -1 | -7 | -8 | x | 0
CC1CCN(CCCNC(=O)c2cc(Sc3ccc(F)cc3)nc3ccccc23)CC1 | 44* | -1 | -34 | -10 | x
CCCC(C)NC(=O)c1cccc(Oc2ccccc2)c1 (stereo not drawn) | 33* | -5 | -5 | 6 | 6
N#CC(CC(=O)OCc1ccccc1)NC(=O)OCc1ccccc1 (stereo not drawn) | x | x | 5 | x | 8
CC(=O)/C(C(=N)N1CCN(C(c2ccccc2)c2ccccc2)CC1)=C(\C)O | 2 | -3 | -11 | 19 | u
COc1ccc(C(c2nnnn2Cc2ccccc2)N2CCN(C/C=C/c3ccccc3)CC2)cc1 (stereo not drawn) | x | x | -16 | x | -96*
COc1cc2[nH]c(=O)n(CCC(=O)NCCCN3CCN(c4ccccc4F)CC3)c(=O)c2cc1OC | 2 | -9 | 30* | -42* | u
COc1ccc(Cl)cc1N=C1NC(=O)CC(C(=O)Nc2ccccc2C(F)(F)F)S1 (stereo not drawn) | -1 | -2 | 2 | -2 | x
O=C(CSc1nc2c([nH]c3ccccc32)c(=O)n1-c1ccccc1F)NCC1CCCO1 (stereo not drawn) | 1 | 3 | -29 | 8 | -78*
COc1cccc(N2C(=O)CC(c3c[nH]c4ccccc34)C2=O)c1 (stereo not drawn) | -1 | 2 | 0 | -5 | -14
CCCCSc1nnc2c(n1)[nH]c1ccccc12 | -1 | 0 | -2 | -9 | 13
CCOc1ccc(Nc2sc(C(=O)c3ccc4c(c3)OCO4)c(N)c2S(=O)(=O)c2ccc(C)cc2)cc1 | 37* | -1 | -13 | -17 | x
O=C(NCc1cccs1)C1CCC(CNS(=O)(=O)c2cccc3nsnc23)CC1 (stereo not drawn) | 5 | -4 | 3 | -2 | u
CCN(CC)CCOC(=O)c1ccc(Nc2c3c(nc4ccccc24)CCC3)cc1 | 4 | -1 | -35 | -9 | x
CCC(=NCCc1c(C)[nH]c2ccc(OC(F)(F)F)cc12)C1=C(O)CC(c2ccccc2)CC1=O (stereo not drawn) | 5 | -3 | -11 | -12 | u
O=c1cc(/N=C/c2coc3c(ccc4ccccc43)c2=O)[nH]c(=S)[nH]1 | 7 | 1 | 4 | -31* | -14
O=C(Cc1cc(=O)[nH][nH]1)N/N=C/c1ccccc1Cl | 3 | -4 | -3 | 13 | -9
CSCCC(C(=O)Nc1c(C)cccc1C)N1CCN(C/C=C/c2ccccc2)CC1 (stereo not drawn) | x | x | -12 | x | -81*
CC1CN(CCCSc2ccc(Cl)cc2)CC(C)O1 (stereo not drawn) | -1 | 0 | -18 | x | -71*
COc1ccccc1N1C(C)=CC(=C(C#N)c2nc3ccccc3s2)C=C1C | 191* | 11 | -1 | -24 | -21
Cc1ccc(S(=O)(=O)c2cn(CC(=O)Nc3ccc(Cl)cc3)c3ccc(F)cc3c2=O)cc1C | 3 | -1 | 5 | 6 | x
COCC1CCN(Cc2cn(Cc3ccccc3)nc2-c2cc3ccccc3o2)CC1 | 39* | -2 | -21 | -1 | -24
Clc1cccc(OCCN2CCCC2)c1 | 2 | 4 | -11 | -14 | -73*
Cc1nc(N2C(=O)c3oc4ccccc4c(=O)c3C2c2ccccc2F)sc1C (stereo not drawn) | -1 | 4 | 6 | 11 | x
COc1ccc(-c2cc(C)no2)cc1S(=O)(=O)Nc1ccccc1 | 2 | 1 | -7 | 2 | u
SMILES | D1 agonist | D1 PAM | DRD3 agonist | D1 antagonist | D3 antag
CCc1ccc(NC(=O)CSc2nc3c(sc4ccccc43)c(=O)n2CCCOC(C)C)cc1 | 4 | -3 | -8 | -35* | x
COc1ccc2cc(CNc3ccc(C)cc3)c(=O)n(CC(=O)Nc3ccc(OC)c(Cl)c3)c2c1 | 0 | -1 | 7 | 11 | x
Fc1ccc2c(c1)-c1c(cnc3cc(-c4ccc(Cl)cc4)nn13)CO2 | -1 | 0 | -3 | -18 | x
CCCOc1ccc(CSc2nc3ccccc3[nH]2)cc1 | 9 | -4 | 11 | -30 | -65*
O=[N+]([O-])c1ccc(N/N=C\c2cccn2-c2ccccc2)nc1 | 37* | 5 | -22 | 0 | u
COc1cccc(-c2nc3c(C#N)c[nH]n3c2NC2CCCC2)c1OC | 6 | -3 | 8 | -52* | x
COc1ccc(CCC(=O)Nc2cccc(S(=O)(=O)N3CCCC3)c2)cc1OC | 3 | -1 | -3 | -18 | -1
CC(C)(C)CC(C)(C)NC(=O)Nc1cccc([N+](=O)[O-])c1 | 18 | -8 | 3 | -41* | -16
CC(C)(C)C(=O)OCOC(=O)C1N2C(=O)CC2S(=O)(=O)C1(C)C (stereo not drawn) | x | x | 5 | x | x
O=C(NNC(=O)C1CC(c2cccnc2)=NO1)Nc1ccccc1F (stereo not drawn) | 7 | -2 | 0 | 1 | -2
C/C=C(/CCC1NCCc2c1[nH]c1ccccc21)[Si](C)(C)C (stereo not drawn) | x | x | -15 | x | 4
Cc1cc(F)ccc1-c1cc(C(=O)NCC2CCCCC2)[nH]n1 | x | x | -18 | x | -28
Cc1c(C(=O)NCC2CCCO2)oc2ccccc12 (stereo not drawn) | 0 | x | -3 | -31* | 9
O=C1CSC(c2ccc(Cl)cc2Cl)N1c1ccccn1 (stereo not drawn) | 1 | 30* | 1 | 0 | 11
Cc1cc2oc(=O)cc(Cn3ncc(Cl)c(Cl)c3=O)c2cc1Cl | 0 | 3 | -10 | -23 | -77*
CC(C)C[C@H]1CN=C(Nc2ccccc2)N1CC1CCC(C(C)(C)C)CC1 (stereo partly drawn) | 70* | 3 | -52 | 21 | -12
O=C(CCN1C(=O)COc2ccccc21)NCCN1CCc2ccccc2C1 | 2 | -2 | -33 | 7 | -62*
CC1CCN(CCCNC(=O)c2n[nH]c(=O)c3ccccc23)CC1 | 1 | -4 | 1 | -23 | -62*
COc1ccc(CCNC(=O)CCN2C(=O)COc3ccc(C)cc32)cc1OC | x | x | -3 | x | -65*
COc1ccc(OC)c(S(=O)(=O)N2CCN(S(=O)(=O)c3ccc4c(c3)OCCO4)CC2)c1 | 0 | -6 | x | 12 | x
Cc1ccc(Nc2n[nH]c(=S)s2)cc1 | x | x | -7 | x | -51*
COC(=O)c1ccc(C(=O)OC)c(NC(=O)COC(=O)c2ccc(OC)c(OC)c2OC)c1 | 0 | -5 | 2 | -86* | 16
COc1ccc(N2CCN(C(=O)CSc3nnc4n3C(C)(C)Cc3ccccc3-4)CC2)cc1 | 1 | -3 | 28 | -12 | 44
O=C(CCc1ccccc1)NNC(=O)COc1ccc(Br)cc1 | 2 | -1 | -3 | -12 | 2
Cc1cc(C)n(-c2nc3ccccc3nc2Nc2ccc(N(C)C)cc2)n1 | 12 | 2 | 16 | 2 | x
COc1ccc(NC(=O)c2cccnc2)c(OC)c1 | 7 | -2 | 3 | -5 | 19
